The numbers were not newly measured in PubChem BioAssay AID977610, which cites them from elsewhere.

The whole screen tested about 3,600 compounds, of which about 3,600 (100%) were called active. No cut-off is given here; in the data, nearly all actives have Ki up to about 18000 µM. The set was probably picked from earlier hits. Some of the results follow. Numbered stars: 1 amine (or outer) side, 2 acyl side, 3 side chain; on linkers, the order of the positions; unused ones are H or OH. Where a SMILES comes first, the peptide text is derived from it. Square brackets hold non-standard residues; d marks the D form. Residues, ends and D or L forms follow the SMILES beside them. Peptide text beside a SMILES is read from it. [ ]: non-standard residue; d: D form. X2 = O=C([C@H](Cc1ccc(O[P+](O)(O)O)cc1)N[*:1])[*:2]; Orn(CH(NH2)2) = NC(N)NCCC[C@H](N)C(=O)O

The data set is described as follows: PubChem AID 977610. As to conditions: PDB protein-ligand complexes, literature Ki.

As for `C[C@@H]1N[C@@H](c2cn(-c3ccccc3)nn2)[C@H](O)[C@@H]1O`, where the note is “protein: Alpha-L-fucosidase Fuc2970, PDB entry 4pee”, the Ki is 0.0048 µM (active).
On to `NCCCC[C@H](N[C@@H](CCc1ccccc1)C(=O)O)C(=O)N1CC=C[C@H]1C(=O)O`, for which the Ki (protein: human somatic angiontensin-I converting enzyme N domain, PDB entry 2c6n) was 0.131 µM (active).
Regarding `N[C@@H](CCc1cccnc1)[P+](O)(O)C[C@@H](Cc1ccccc1)C(=O)O`, the Ki (protein: Aminopeptidase N, PDB entry 4qir) is 0.112 µM (active).
Consider `NCc1ccc(C[C@H](C[P+](O)(O)[C@@H](N)CCc2ccccc2)C(=O)O)cc1`, for which, for the setting “protein: Aminopeptidase N, PDB entry 4qhp”, the inhibition constant (Ki) is 0.009 µM (active).
As to `NCc1cccc(C[C@H](C[P+](O)(O)[C@@H](N)CCc2ccccc2)C(=O)O)c1`, the Ki (protein: Aminopeptidase N, PDB entry 4quo) is 0.012 µM (active).
With `N[C@@H](CCc1ccccc1)[P+](O)(O)C[C@@H](Cc1ccccc1)C(O)O`, the Ki (protein: Aminopeptidase N, PDB entry 4qme) is 0.302 µM (active).
As to `O=C(O)c1cccc(-c2cnc([C@@H](O)CCc3ccc(-c4ccccc4)cc3)o2)n1`, the inhibitory constant (Ki) (protein: Humanized Variant of Fatty Acid Amide Hydrolase (L192F, F194Y, A377T, S435N, I491V, V495M), PDB entry 3k83) is 0.022 µM (active).
Consider `Cc1ccc(-c2cnc([C@@H](O)CCCCCCc3ccccc3)o2)nc1`, for which, where the note is “protein: Fatty-acid amide hydrolase 1 (L192F, F194Y, A377T, S435N, I491V, V495M mutation), PDB entry 4j5p”, the Ki is 0.012 µM (active).
For the molecule `O=C(O)c1cccc(-c2cnc([C@@H](O)CCCCCCc3ccccc3)o2)n1`, the Ki (protein: Humanized Variant of Fatty Acid Amide Hydrolase (L192F, F194Y, A377T, S435N, I491V, V495M), PDB entry 3k7f) is 0.02 µM (active).
As for `O=C1CC(NC(=O)c2c(Cl)cccc2Cl)=CC=N1`, the Ki (protein: Non-receptor tyrosine-protein kinase TYK2 (D1023N mutation), PDB entry 4gfo) is 0.24 µM (active) and the inhibitory constant (Ki) (protein: Tyrosine-protein kinase JAK2, PDB entry 4gfm) was 0.06 µM (active).
In the case of `CC(=O)N[C@@H](CCCNC(N)N)C(=O)N[C@@H](Cc1c[nH]c2ccccc12)C(=O)N[C@H]1CCCCCCCNC(=O)[C@@H]2CCCN2C(=O)[C@H](CCCNC(N)N)NC(=O)[C@H](C)NC(=O)[C@@H]2CCCN2C(=O)[C@H](Cc2ccccc2)NC1=O`, for the setting “protein: Menin, PDB entry 4i80”, the Ki was 0.0238 µM (active).
Turning to `Oc1ccc(Br)cc1/C=C/S(O)(O)O`, where the note is “protein: CARBONIC ANHYDRASE 2, PDB entry 4bcw”, the inhibitory constant (Ki) is 100 µM (active).
Take `CC(C)C[C@@H](N)[C@H](O)C(=O)N[C@H](C(=O)N[C@H](C(=O)N[C@@H](CC(=O)O)C(=O)O)C(C)C)C(C)C`: the Ki (protein: Glutamyl aminopeptidase, PDB entry 4kx8) is 0.074 µM (active).
Regarding `O=[N+]([O-])c1ccc2n[nH]nc2c1`, the Ki (protein: KEMP ELIMINASE HG3.17 (V6I, Q37K, K50Q, G82A, M84C, S89N, Q90F, T105I, A125T, T142N, T208M, S265T, F267M, W275A, R276F,, PDB entry 4bs0) is 2 µM (active).
Take H-RWQDTRL-OH: the Ki (protein: CFTR Associated Ligand (CAL) PDZ domain, PDB entry 4k75) was 56.2 µM (active).
Consider H-SRWQTSII-OH, for which, for the setting “protein: CFTR Associated Ligand (CAL) PDZ domain, PDB entry 4k6y”, the Ki is 14.8 µM (active).
With `CSCC[C@H](NC(=O)[C@H](CO)NC(=O)[C@H](CCC(N)=O)NC(=O)[C@H](CCCN=C(N)N)NC(=O)[C@H](CS)NC(=O)[C@@H](N)[C@@H](C)O)C(=O)N[C@@H](CS)C(=O)N[C@H](C(=O)N[C@@H](C)C(=O)N[C@@H](CCCN=C(N)N)C(=O)O)[C@@H](C)O` (tested in a mixture with another compound) (H-TCRQSMCTAR-OH), where the note is “protein: urokinase-type plasminogen activator (uPA), PDB entry 4mnv”, the inhibition constant Ki is 11.6 µM (active).
Consider `CNc1nc2c(CC[C@H]3O[C@@H](OC)[C@H](O)[C@@H]3OC)c3nc(N)[nH]c(=O)c3cc2[nH]1`, for which the Ki (protein: tRNA guanine transglycosylase (TGT), PDB entry 4kwo) is 0.353 µM (active).
Turning to `Cc1nnc(CNCCN2C(O)c3cccc4c(N(C)C)ccc(c34)C2O)s1` (stereo not drawn), the inhibition constant Ki (protein: insect beta-N-acetyl-D-hexosaminidase OfHex1, PDB entry 3wmc) was 0.31 µM (active).
On to `Cc1nnc(CNCCN2C(O)c3cccc4cccc(c34)C2O)s1` (stereo not drawn), for which the inhibition constant (Ki) (protein: insect beta-N-acetyl-D-hexosaminidase OfHex1, PDB entry 3wmb) is 4.28 µM (active).
On to `CC(=O)N[C@@H](Cc1ccc(O[P+](O)(O)O)cc1)C(=O)N[C@H](C(=O)N1CCC[C@H]1C(=O)N[C@@H](CCC(=O)O)C(=O)N1CCC[C@H]1C(N)=O)[C@@H](C)O` (Ac-[X2]TPEP-NH2), for which the Ki (protein: E3 ubiquitin-protein ligase CBL, PDB entry 4gpl) is 1.3 µM (active).
Turning to `N[C@H](C(=O)O)[C@@H]1N=C(C(=O)O)CCS1`, the Ki (protein: AmpC Beta-Lactamase, PDB entry 4old) was 2000 µM (active).
Turning to `C=C1CS[C@H]([C@H](N)C(=O)O)N=C1C(=O)O`, for the setting “protein: AmpC Beta-Lactamase, PDB entry 4okp”, the inhibition constant Ki was 2000 µM (active).
As for `Cc1ccc(NC(=O)c2cccc(C(F)(F)F)c2)cc1-c1ccc2nc(NC3CC3)ncc2c1`, the inhibitory constant (Ki) (protein: Mitogen-activated protein kinase 1 (Q103A, C164L mutation), PDB entry 4i5h) was 0.002 µM (active).
For `Cc1cccc(Nc2cc(S(O)(O)O)c(N)c3c2C(=O)c2ccccc2C3=O)c1`, the Ki (protein: ecto-nucleoside triphosphate diphosphohydrolase 2, RnNTPDase2, PDB entry 4cd1) is 12.8 µM (active).
As for `CCCCCC(=O)O[C@@H](CO)CO[P+](O)(O)OCC[N+](C)(C)C`, the inhibition constant (Ki) (protein: Avermectin-sensitive glutamate-gated chloride channel GluCl alpha, PDB entry 4tnw) is 167 µM (active).
Regarding `O=c1[nH]cnc2c(CN3C[C@H](O)[C@H](O)[C@H]3CO)csc12`, the inhibition constant (Ki) is 0.19 µM (active) (protein: Inosine-adenosine-guanosine-nucleoside hydrolase, PDB entry 4i73) and 0.19 µM (active) (protein: Inosine-adenosine-guanosine-nucleoside hydrolase, PDB entry 4i74).
As to `Nc1ncnc2c(CN3C[C@H](O)[C@H](O)[C@H]3CO)c[nH]c12`, where the note is “protein: Inosine-adenosine-guanosine-nucleoside hydrolase, PDB entry 4i71”, the Ki was 0.018 µM (active).
Consider `Nc1ncnc2c(CN3C[C@H](CSCC[C@H](N)C(=O)O)[C@@H](O)C3)c[nH]c12`, for which the inhibition constant (Ki) (protein: 5'-methylthioadenosine/S-adenosylhomocysteine nucleosidase, PDB entry 4f3k) is 6.9e-05 µM (active).
For `Nc1ncnc2c([C@@H]3N[C@H](CO)[C@@H](O)[C@H]3O)c[nH]c12`, the Ki (protein: Inosine-adenosine-guanosine-nucleoside hydrolase, PDB entry 4i72) was 0.0009 µM (active).
As to `CSCC[C@H](NC(=O)[C@H](C)N)C(=O)N[C@@H](CCCNC(N)N)C(=O)N[C@H](C(=O)O)C(C)C` (H-AM[Orn(CH(NH2)2)]V-OH), the Ki (protein: E3 ubiquitin-protein ligase XIAP (C202A, C213G mutation), PDB entry 4j48) is 2.41 µM (active).
